Bioassay records: PubChem BioAssay, National Center for Advancing Translational Sciences (NCATS)
An excerpt weighted towards active compounds, which were near 12% of everything screened.
HP1b chromo inh – HTS for Inhibitors of HP1-beta Chromodomain Interactions with Methylated Histone Tails; AlphaScreen HP1-beta / biotin-H3K9me3 peptide binding; Potency, µM (series often up to 114 µM), for inactives: at the highest dose activity change, negative = inhibition, most hits filed as inhibitors; 390,000 compounds, 0.56% hits; note: potency is the fitted concentration of half-maximal effect; nearly all actives have a fitted effect of over 70% in size
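HP1-beta protein (50 nM final) preincubated 30 min at room temperature with biotinylated H3(1-18)K9me3 peptide (50 nM) in PBS pH 7.4, 0.01% Tween-20, then compound added for 30 min. AlphaScreen streptavidin donor/nickel chelate acceptor beads (10 ug/mL final), 30 min dark, luminescence read.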
G9a inh – qHTS Assay for Inhibitors of Histone Lysine Methyltransferase G9a; Histone-lysine N-methyltransferase EHMT2 (Homo sapiens), Q96KQ7; G9a H3K9 monomethylation, AlphaScreen, 2 h; Potency, µM (top dose mostly 102 µM), without a hit: top-dose activity, negative = inhibition, actives largely listed as inhibitors; 350,000 compounds, 8.8% hits; note: potency is the fitted concentration of half-maximal effect; % is set by controls: 0 for no effect and ±100 for the full control effect; nearly all actives have a fitted effect of over 75% in size
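Readings reflect AlphaScreen signal from monomethyl-H3K9 antibody detection. HMT at 20 nM; substrate b-H3K9 500 nM; cofactor SAM 20 uM; 2 h RT reaction; compounds tested as titrations in qHTS with 15 min preincubation.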
JMJD2A Tudor – qHTS Assay for Inhibitors of JMJD2A-Tudor Domain. Potency, µM (series often up to 114 µM), without a hit: at the top dose activity change, negative = inhibition, actives largely listed as inhibitors. AlphaScreen JMJD2A-Tudor / H3K4me3 peptide binding. Lysine-specific demethylase 4A (Homo sapiens), O75164. AID 504339, 2011. 390,000 compounds, 4.4% hits; note: potency is the fitted concentration of half-maximal effect; % is set by controls: 0 for no effect and ±100 for the full control effect; nearly all actives have a fitted effect of over 50% in size
Target sequence (O75164 whole entry, looked up, the tested form may be a part): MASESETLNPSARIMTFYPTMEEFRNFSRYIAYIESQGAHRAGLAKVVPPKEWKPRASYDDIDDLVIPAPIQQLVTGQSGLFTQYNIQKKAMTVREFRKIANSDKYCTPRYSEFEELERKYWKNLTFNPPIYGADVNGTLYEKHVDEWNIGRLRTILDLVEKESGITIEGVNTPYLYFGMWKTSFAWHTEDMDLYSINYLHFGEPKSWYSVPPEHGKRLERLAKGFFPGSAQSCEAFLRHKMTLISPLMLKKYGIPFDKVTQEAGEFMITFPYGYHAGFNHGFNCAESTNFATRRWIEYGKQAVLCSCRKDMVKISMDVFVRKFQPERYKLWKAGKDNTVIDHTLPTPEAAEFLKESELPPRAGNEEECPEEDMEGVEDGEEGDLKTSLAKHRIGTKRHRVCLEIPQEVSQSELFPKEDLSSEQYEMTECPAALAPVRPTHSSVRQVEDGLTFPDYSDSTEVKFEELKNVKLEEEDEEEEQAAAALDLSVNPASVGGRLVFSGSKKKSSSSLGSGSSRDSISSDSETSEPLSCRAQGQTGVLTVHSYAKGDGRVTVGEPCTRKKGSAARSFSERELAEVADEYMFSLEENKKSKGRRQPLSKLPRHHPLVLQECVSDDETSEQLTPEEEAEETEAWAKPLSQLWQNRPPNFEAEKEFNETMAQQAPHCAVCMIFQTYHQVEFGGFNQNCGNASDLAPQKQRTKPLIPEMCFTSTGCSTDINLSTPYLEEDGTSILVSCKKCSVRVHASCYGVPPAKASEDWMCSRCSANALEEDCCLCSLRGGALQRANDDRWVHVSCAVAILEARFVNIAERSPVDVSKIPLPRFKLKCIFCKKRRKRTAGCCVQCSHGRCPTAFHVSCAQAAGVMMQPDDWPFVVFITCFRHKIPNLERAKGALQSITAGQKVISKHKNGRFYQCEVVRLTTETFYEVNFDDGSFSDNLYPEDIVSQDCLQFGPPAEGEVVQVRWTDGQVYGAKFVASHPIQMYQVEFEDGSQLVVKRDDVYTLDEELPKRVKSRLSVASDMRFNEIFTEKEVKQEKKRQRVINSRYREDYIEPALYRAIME
L3MBTL1 inh-1 – qHTS Assay for the Inhibitors of L3MBTL1; Lethal(3)malignant brain tumor-like protein 1 (Homo sapiens), Q9Y468; AlphaScreen L3MBTL1–H3K9me1 peptide binding; Potency, µM (top dose mostly 57.1 µM), without a hit: at the top dose activity, negative = inhibition, usual class: inhibitors; 230,000 compounds, 0.66% hits; note: potency is the fitted concentration of half-maximal effect; % is set by controls: 0 for no effect and ±100 for the full control effect; nearly all actives have a fitted effect of over 60% in size
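Displacement of a biotinylated histone H3(1-15) peptide monomethylated at Lys9 (75 nM) from L3MBTL1 (50 nM) was measured by AlphaScreen after a 30 min room-temperature compound incubation; cefsulodin titration served as intraplate control.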
Sfp PPTase inh – qHTS Assay for Inhibitors of Bacillus subtilis Sfp phosphopantetheinyl transferase (PPTase) | 4'-phosphopantetheinyl transferase ffp (Bacillus subtilis), Q9F4F7 | Biochemical Sfp PPTase activity, qHTS | Potency, µM, for the others: largest response in the series, negative = inhibition, most hits filed as inhibitors | 310,000 compounds, 3.5% hits | AID 1490, 2009;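 note: the enzyme is Sfp with the accession as filed and its product quenches rhodamine fluorescence; potency is the fitted concentration of half-maximal effect; 0% = enzyme reaction without inhibitor and -100% = no enzyme wells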
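With Hepes-Na pH 7.6 buffer containing 10 mM MgCl2, Sfp (15 nM) modified BHQ-2-YbbR (12.5 uM) using rhodamine-CoA (5 uM). Two reads 30 minutes apart at 525/598 nm yielded each well's rate.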
BAZ2B block – qHTS Assay for Inhibitors of BAZ2B; AlphaScreen BAZ2B-H3K14Ac peptide displacement; Potency, µM (doses to about 114 µM), for the others: at the highest dose activity change, negative = inhibition, usual class: inhibitors; 360,000 compounds, 4.4% hits; note: potency is the fitted concentration of half-maximal effect; % is set by controls: 0 for no effect and ±100 for the full control effect; nearly all actives have a fitted effect of over 60% in size
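AlphaScreen luminescence quantifies BAZ2B engagement of H3K14Ac peptide; the protein and biotinylated peptide are both at 50 nM final, buffer PBS pH 7.4 with 0.01% Tween-20, all steps at room temperature.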
L3MBTL1 inh-2 – qHTS Assay for the Inhibitors of L3MBTL1: Hit Validation. shares compounds with L3MBTL1 inh-1. L3MBTL1 methyl-lysine binding inhibition, biochemical qHTS. Potency, µM, actives largely listed as inhibitors. 500 compounds, 91% hits. AID 540279, 2011; note: potency is the fitted concentration of half-maximal effect; nearly all actives have a fitted effect of over 70% in size
L3MBTL1 ctr – qHTS Assay for the Inhibitors of L3MBTL1: Hit Validationin AlphaScreen Counterscreen; shares compounds with L3MBTL1 inh-1; Potency, µM (highest dose often 57.1 µM), for inactives: at the top dose activity change, negative = inhibition, actives largely listed as inhibitors; AlphaScreen counterscreen, signal inhibition; AID 602224, 2012; 500 tested, under 10 active; note: potency is the fitted concentration of half-maximal effect; 0% is about no effect
ME-1 growth – qHTS Assay for Compounds Blocking the Interaction Between CBF-beta and RUNX1 for the Treatment of Acute Myeloid Leukemia: ME-1 cellular proliferation; 140 compounds, 20% hits; ME-1 cell proliferation, ATP luminescence, 48 h; Potency, µM (titrated, usually from 56.1 µM), for inactives: top-dose activity change, negative = inhibition, most hits filed as inhibitors; AID 504370, 2011; shares compounds with BAZ2B block
The depositor's hits bear a star; ? = inconclusive; nt = no result shown; [ ] = dose if it differs, or a comment. Calls come from the whole dose curve; as a rule, active = well fitted curve in the direction sought with a large enough effect; inconclusive = small, poorly fitted or top-dose-only effect, or another doubt; inactive = no such curve, though single readings can be large; an effect the other way counts as inactive or inconclusive.

SMILES | HP1b chromo inh | G9a inh | JMJD2A Tudor | L3MBTL1 inh-1 | Sfp PPTase inh | BAZ2B block | L3MBTL1 inh-2 | L3MBTL1 ctr | others
NC(=O)CCN1CCCCC1 | 26% | 3%[0.501 µM] | -2% | 52% | -7% | 5% | nt | nt
O=C1NC(=Nc2ccc(O)cc2)S/C1=C\C=C\c1ccco1 | -8% | 50µM* | -8%[11.4 µM] | 16µM* | -26% | ? | 13* | 2%
CCCN(C(=O)c1cccc(-n2cccc2)c1)c1c(N)n(Cc2ccccc2)c(=O)[nH]c1=O | 45µM* | 45µM* | 16µM* | 10µM* | nt | 50µM* | 4.7* | 10%
COC(=O)CCCOc1ccc(Cl)cc1Cl | nt | nt | nt | nt | -3% | nt | nt | nt
COC(=O)[C@@H]1C[C@@]2(O)[C@@H](O)[C@@H](O)[C@@H](O)C[C@H]2N1Cc1ccc(C(C)(C)C)cc1 | nt | nt | nt | nt | 10% | nt | nt | nt
O=C(Cc1ccc(S(=O)(=O)N2CCOCC2)s1)Nc1nc2c(s1)CCCC2 | ? | nt | 56µM* | 11µM* | -107% | 18µM* | 6.7* | -22%
CCCN(C(=O)c1cc2c(s1)CCC2)c1c(N)n(Cc2ccccc2)c(=O)[nH]c1=O | 31% | nt | -30% | 18µM* | -8% | ? | 5.3* | 8%
CC(C)(C)NS(=O)(=O)c1cnc(Cl)c(Cl)c1 | 29% | 58%[59 µM] | -8% | 3% | 15% | 6% | nt | nt
COc1ccc(C(c2nnnn2C(C)C)N2CCN(C(=O)c3ccco3)CC2)cc1 (stereo not given) | 20% | 26% | -7% | nt | 0% | 8% | nt | nt
O=C(O)C[C@@H]1C(=O)O[C@@H]2C(COC(=O)c3cc(O)c(O)c(O)c3)O[C@@H](OC(=O)c3cc(O)c(O)c(O)c3)[C@@H](OC(=O)c3cc(O)c(O)c4c3[C@H]1[C@H](O)C(=O)O4)[C@H]2OC(=O)c1cc(O)c(O)c(O)c1 (stereo not given in full) | nt | ? | nt | nt | 45µM* | 0.71µM* | nt | nt | ME-1 growth=?
O=S1(=O)Nc2c(ccc3cccnc23)-c2ccccc21 | 29% | -54%[59 µM] | 5.6µM* | 11µM* | -18% | 6.3µM* | 3* | 9.5µM*
O=C(/C=C/c1ccc(O)c(O)c1)OC1C(O)CC(OC(=O)/C=C/c2ccc(O)c(O)c2)(C(=O)O)CC1O (stereo not given) | 30% | 32µM* | 22µM* | 1µM* | 45µM* | -10% | 0.075* | 7%
Cn1c(=O)n(CCc2ccccc2)c(=O)c2c1nc1n2CCN1c1ccc(Cl)cc1 | 34% | -5%[59 µM] | 3% | nt | nt | 2% | nt | nt
O=C1CC(c2ccco2)CC(O)=C1C=Nc1cc(Cl)ccc1Cl (stereo not given) | -6% | 7.1µM* | ? | 35µM* | 50µM* | 50µM* | 24* | -1%
Cc1ccc2c(c1)NC(=O)C(CC(=O)NCCCN1CCCCC1C)O2 (stereo not given) | 36% | ? | -24% | nt | -17% | -5% | nt | nt
Cc1ccc(C2=N/C(=C/N3CCOCC3)C(=O)O2)cc1 | 0% | 17%[59 µM] | ? | -6% | 8% | -5% | nt | nt
O=C(Nc1cccc2cccnc12)c1ccccc1[N+](=O)[O-] | 20% | -35%[59 µM] | -11% | nt | nt | 2%[57.1 µM] | nt | nt
COc1ccc(Oc2ncc3nc(-c4ccc(Cl)cc4)c(=O)n(C)c3n2)cc1 | nt | 8%[12.7 µM] | nt | nt | -4% | nt | nt | nt
O=c1cc2c(=O)oc3cc(O)c(O)oc3c2c(O)c1O | 1.6µM* | nt | 1.4µM* | 0.32µM* | 5µM* | 1.8µM* | 0.17* | ? | ME-1 growth=-15%
Oc1csc(Cc2nc(-c3ccccc3F)cs2)n1 | 43% | ? | -22% | ? | -15% | -3% | nt | nt | ME-1 growth=1%[25.6 µM]
Oc1ccc(C[C@H]2CNC(=S)N2CC2CCCN2C[C@H](Cc2ccccc2)N2C[C@H](Cc3ccc(O)cc3)N(CC3CCCCCC3)C2=S)cc1 (stereo not given in full) | 11% | nt | ? | nt | nt | nt | nt | nt
Cc1ccc(CNC(=O)CCn2cc(-c3ccc(F)cc3)nc2-c2ccncc2)cc1 | 12% | -4%[2.33 µM] | -29% | -4% | nt | -13% | nt | nt
CN(C1CCCCC1)S(=O)(=O)c1ccc2c(c1)c(=O)c(C(=O)NCCc1ccccc1)cn2C | 36% | -40%[59 µM] | -18% | nt | nt | nt | nt | nt
CC(c1ccccn1)N(CCN(C)C)C(=S)Nc1cccc(F)c1 (stereo not given) | 14% | -10%[12.7 µM] | -9% | nt | -18% | ? | nt | nt | ME-1 growth=-4%[25.6 µM]
Cc1ccnc(NS(=O)(=O)c2ccc(NC(=O)Cc3cccs3)cc2)n1 | -33% | 5%[12.7 µM] | 32µM* | 32µM* | 2% | 50µM* | 2.7* | -1%
O=C(CNC(=O)[C@@H]1Cc2ccccc2CN1)NC1CCCC1 | 23%[57 µM] | 21%[0.0925 µM] | -12% | nt | 9% | -12% | nt | nt
COC(=O)C1OC(=O)C2OC23[C@]2(C)C(OC(C)=O)CC4C(C)(C)C(=O)CC[C@]4(C)C2CC[C@@]13C (stereo not given in full) | nt | nt | nt | nt | 12% | nt | nt | nt
O=C1CCCC(O)=C1Sc1ccccc1C(=O)O | 25µM* | 25µM* | 22µM* | 16µM* | 56µM* | 79µM* | 2.4* | ?
O=C(CSc1nnc(COc2ccccc2Cl)o1)NC(=O)NCc1ccco1 | ? | 50µM* | ? | 14µM* | -10% | 40µM* | 12* | -8%
Cc1ccc(S(=O)(=O)NCCNS(=O)(=O)c2ccc(C)cc2)cc1 | 14% | -17% | -8% | nt | 6% | -18% | nt | nt
